Data as given in PubChem BioAssay.
Activity calls are given as the source filed them.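 Rule for the calls, unless noted: active = compound raises insulin release from rat beta cells at 5 mM glucose, no numeric limit stated; inactive = the rest.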

What was measured:
[1] = stimulators of insulin release from INS-1E, primary screen, cell-based, 5 mM glucose, NPC library (AID 1117329); conditions: rat INS-1E insulin secretion, at 10 µM, stronger effect = higher value
[2] = growth inhibition of GSK3B-pretreated HCT116 cells – cell-based, CellTiter-Glo, 0.2 to 20 µM (AID 1117336;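 active = compounds lowering colon cancer cell viability after pretreatment blocking the GSK3B kinase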); conditions: HCT116 viability after GSK3B inhibitor, at 20 µM, stronger effect = higher value
[3] = inhibition of endothelial tube formation, primary screen, imaging, VEGF stimulated, CD31 staining, tube area, NPC library (AID 1117340;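 active = compound that reduces growth-factor-driven endothelial tube area in a mixed cell culture, no cutoff stated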); conditions: VEGF-stimulated ADSC/ECFC co-culture, at 10 µM, stronger effect = higher value
[4] = GLP1 release stimulators, primary, NCI-H716, NPC library (AID 1117341;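 active = compound raises GLP1 secretion from the human gut endocrine cells, with no numeric limit stated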); conditions: NCI-H716 cells, at 10 µM, stronger effect = higher value
[5] = HCT116 colon cancer cell growth inhibition, primary screen, CellTiter-Glo luminescence, NPC library (AID 1117342;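 active = compounds that lower survival of HCT116 colon cancer cells in the luminescence readout, no numeric limit stated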); conditions: at 20 µM (top of the series)
[6] = reduced SW480 viability measured with CellTiter-Glo, NPC library, primary (AID 1117343;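 active = compounds that lower viability of the colon cancer cells in the luminescence readout, with no numeric limit stated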); conditions: CellTiter-Glo luminescence; at 20 µM (top of the series)
[7] = NPC library primary testing for decreased DLD-1 cell viability via CellTiter-Glo (AID 1117346;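 active = compounds that lower survival of DLD-1 colon cancer cells in the luminescence readout, no cutoff given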); conditions: DLD-1 viability, CellTiter-Glo luminescence; at 20 µM (top of the series)
[8] = target: 6-phosphogluconate dehydrogenase, decarboxylating (Homo sapiens) (UniProt P52209); assay: inhibition of human phosphogluconate dehydrogenase – biochemical, recombinant enzyme, NADPH absorbance, primary screen (AID 1159550;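 active = at least 20% inhibition of 6-phosphogluconate dehydrogenase activity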); conditions: recombinant 6PGD, NADPH absorbance 341 nm; at 10 µM; stronger effect = higher value
6-phosphogluconate dehydrogenase, decarboxylating (Homo sapiens), sequence (P52209 whole entry, looked up): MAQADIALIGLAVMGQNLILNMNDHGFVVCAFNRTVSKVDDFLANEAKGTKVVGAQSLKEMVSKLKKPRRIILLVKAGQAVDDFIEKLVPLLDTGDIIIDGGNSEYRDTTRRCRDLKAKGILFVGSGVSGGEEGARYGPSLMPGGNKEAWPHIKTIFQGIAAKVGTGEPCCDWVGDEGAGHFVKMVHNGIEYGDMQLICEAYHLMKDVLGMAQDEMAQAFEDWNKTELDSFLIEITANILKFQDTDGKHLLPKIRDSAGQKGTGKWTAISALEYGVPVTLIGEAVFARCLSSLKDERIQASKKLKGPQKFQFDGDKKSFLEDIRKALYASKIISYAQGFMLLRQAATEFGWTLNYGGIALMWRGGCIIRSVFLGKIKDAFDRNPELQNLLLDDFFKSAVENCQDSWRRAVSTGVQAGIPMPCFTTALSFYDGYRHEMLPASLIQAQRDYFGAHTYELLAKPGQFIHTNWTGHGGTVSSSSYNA

[9] = EMT-state selective cytotoxicity in co-culture – imaging, PC-3E GFP, TEM4-18 mCherry, primary screen (AID 1345086;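 active = compounds killing one labelled cell type while sparing the other, by normalised counts and ratio limits, not self-fluorescent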;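 for all read-outs here: cells exposed to compound for 72 h before imaging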;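 for red/green cell ratio (normalised): normalised mesenchymal count divided by normalised epithelial count so high means epithelial killing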); conditions: PC-3E GFP / TEM4-18 mCherry co-culture, imaging cell counts, at 1 µM; for red/green cell ratio (normalised): actives lie on both sides, counts scaled to control wells, 1 = unselective
[10] = measured here: epithelial PC-3E GFP cell survival
[11] = measured here: mesenchymal TEM4-18 mCherry cell survival

Row | Compound | insulin secretion stimulation [1] | viability decrease [2] | tube area decrease [3] | GLP1 secretion stimulation [4] | inhibition of viability [5] | viability decrease (inhibition) [6] | viability decrease (inhibition) [7] | inhibition [8] | red/green cell ratio (normalised) [9] | normalised cell number [9, 10] | normalised cell number [9, 11]
1 | CC(=O)OCC1=C(C(=O)O)N2C(=O)[C@@H](NC(=O)CSc3ccncc3)[C@H]2SC1 | 0.9% (inactive) | 14.8% (inactive) | -9.7% (inactive) | -1.1% (inactive) | 5.07% (inactive) | 13.8% (inactive) | -15.1% (inactive) | 3.03% (inactive) | 1.23 (inactive) | 1 | 1.24
2 | COc1ccc(C2C(=O)c3ccccc3C2=O)cc1 | 0.7% (inactive) | 48.4% (inactive) | -33.4% (inactive) | -6% (inactive) | 35.2% (inactive) | 22.1% (inactive) | 11% (inactive) | -16% (inactive) | 0.84 (inactive) | 1.14 | 0.96
3 | NCCCC(=O)O | -0.7% (inactive) | 3.2% (inactive) | 12% (inactive) | 1.6% (inactive) | 1.3% (inactive) | 10.4% (inactive) | 0.95% (inactive) | 15.9% (inactive) | 0.83 (inactive) | 1.17 | 0.97
4 | COCCc1ccc(OCC(O)CNC(C)C)cc1 (centres undefined) | 5.6% (inactive) | -27.4% (inactive) | -8.1% (inactive) | -3.5% (inactive) | 12.1% (inactive) | 17.2% (inactive) | -6.3% (inactive) | -13.3% (inactive) | 0.71 (inactive) | 1.33 | 0.95
5 | COc1cc2c3cc1Oc1cc(ccc1O)C[C@@H]1c4c(cc(OC)c(O)c4Oc4ccc(cc4)C[C@@H]3N(C)CC2)CC[N+]1(C)C | -0.3% (inactive) | -3% (inactive) | 13.9% (inactive) | -1.7% (inactive) | -1.93% (inactive) | 5.3% (inactive) | -2.9% (inactive) | 0.384% (inactive) | 0.97 (inactive) | 1.08 | 1.05
6 | CC1CCc2cc(F)cc3c(=O)c(C(=O)O)cn1c23 (centres undefined) | 1.1% (inactive) | -105% (inactive) | 3.3% (inactive) | -1.9% (inactive) | 19.6% (inactive) | 51.1% (active) | -6.7% (inactive) | 2.78% (inactive) | 1.19 (inactive) | 0.89 | 1.05
7 | C=C1c2cccc(O)c2C(O)=C2C(=O)[C@]3(O)C(O)=C(C(N)=O)C(=O)[C@@H](N(C)C)[C@@H]3[C@@H](O)[C@H]12 | -1.8% (inactive) | -253% (inactive) | 9.7% (inactive) | 0.4% (inactive) | -0.33% (inactive) | -1.7% (inactive) | 58.4% (active) | 13.8% (inactive) | 0.93 (inactive) | 0.85 | 0.79
8 | O=C1c2cccc(O)c2C(=O)c2c(O)cccc21 | -2.2% (inactive) | 21.4% (inactive) | 6% (inactive) | 0% (inactive) | 21.9% (inactive) | 52.4% (active) | 9.7% (inactive) | -6.73% (inactive) | 1.24 (inactive) | 1.22 | 1.51
9 | CC(=O)OCC1=C(C(=O)O)N2C(=O)[C@@H](NC(=O)Cc3cccs3)[C@H]2SC1 | 3.6% (inactive) | 33.1% (inactive) | -3.9% (inactive) | 2.4% (inactive) | 2.9% (inactive) | -15.1% (inactive) | -1% (inactive) | 4.29% (inactive) | 1.02 (inactive) | 1.21 | 1.23
10 | COc1cccc(OC)c1C(=O)N[C@@H]1C(=O)N2[C@@H]1SC(C)(C)[C@@H]2C(=O)O | 0.6% (inactive) | -3.9% (inactive) | -4.7% (inactive) | -0.3% (inactive) | -7% (inactive) | 17.4% (inactive) | -4.8% (inactive) | 17.4% (inactive) | 1 (inactive) | 1.16 | 1.15
11 | Nc1c2ccccc2nc2ccccc12 | 39.7% (active) | 49.2% (active) | 81.5% (active) | 11.4% (inactive) | 105% (active) | 107% (active) | 49% (active) | -6.58% (inactive) | 0.95 (inactive) | 0.63 | 0.6
12 | CCC(=O)O[C@H]1[C@H](O[C@@H]2[C@@H](C)[C@H](O[C@H]3C[C@@](C)(OC)[C@@H](O)[C@H](C)O3)[C@@H](C)C(=O)O[C@H](CC)[C@@](C)(O)[C@H](O)[C@@H](C)C(=O)[C@H](C)C[C@@]2(C)O)O[C@H](C)C[C@@H]1N(C)C | -1.7% (inactive) | -28.1% (inactive) | 5.5% (inactive) | -0.1% (inactive) | 3.15% (inactive) | 13.9% (inactive) | -12.4% (inactive) | 1.5% (inactive) | 1.04 (inactive) | 1.08 | 1.12
13 | O=C(OCC(O)CO)c1ccccc1Nc1ccnc2cc(Cl)ccc12 (centres undefined) | 6.1% (inactive) | 53.3% (active) | -3.6% (inactive) | -2.3% (inactive) | 38.5% (inactive) | 53.8% (active) | 6.3% (inactive) | 11.2% (inactive) | 0.94 (inactive) | 0.84 | 0.79
14 | Cc1nnc(SCC2=C(C(=O)O)N3C(=O)[C@@H](NC(=O)Cn4cnnn4)[C@H]3SC2)s1 | -1.7% (inactive) | 3.2% (inactive) | 10.5% (inactive) | 2.7% (inactive) | 1.2% (inactive) | 4.8% (inactive) | -22.3% (inactive) | 1.44% (inactive) | 0.96 (inactive) | 1.16 | 1.12
